This is a sample that favours compounds with a hit; in the whole collection about 3.1% have one here.
Peg3 prom inh: inhibitors of Peg3 promoter; HeLa PEG-Prom luciferase reporter, luminescence, overnight; inhibition, % at 20 µM; actives 1.7% (n = 360,000); AID 588405;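 active = inhibition of at least 50% at 20 µM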
ABHD5-PLIN5 inh: ABHD5-PLIN5 protein interaction inhibition | Q00G26+Q8WTS1 | Split G. princeps luciferase complementation, luminescence, 4 h | inhibition, % at 4 µM | actives 0.78% (n = 360,000) | AID 602281;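 active = inhibition above the mean inhibition across every tested compound plus 3 SD, cut at about 22% in these data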;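 also: 0% = DMSO only wells and the 100% control is not disclosed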
Target sequence (Q00G26 whole entry, looked up): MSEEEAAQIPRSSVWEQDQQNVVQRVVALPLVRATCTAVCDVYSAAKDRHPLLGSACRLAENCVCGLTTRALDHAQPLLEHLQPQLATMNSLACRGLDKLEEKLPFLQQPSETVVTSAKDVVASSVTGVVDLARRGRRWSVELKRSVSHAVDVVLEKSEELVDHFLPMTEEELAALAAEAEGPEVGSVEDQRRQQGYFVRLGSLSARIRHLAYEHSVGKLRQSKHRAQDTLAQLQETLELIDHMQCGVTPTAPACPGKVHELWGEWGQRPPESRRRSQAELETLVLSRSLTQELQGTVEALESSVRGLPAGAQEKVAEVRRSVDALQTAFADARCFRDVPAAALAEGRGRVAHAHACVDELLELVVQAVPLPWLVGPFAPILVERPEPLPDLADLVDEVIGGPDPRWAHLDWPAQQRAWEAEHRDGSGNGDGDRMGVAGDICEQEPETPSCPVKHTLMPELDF
Target sequence (Q8WTS1 whole entry, looked up): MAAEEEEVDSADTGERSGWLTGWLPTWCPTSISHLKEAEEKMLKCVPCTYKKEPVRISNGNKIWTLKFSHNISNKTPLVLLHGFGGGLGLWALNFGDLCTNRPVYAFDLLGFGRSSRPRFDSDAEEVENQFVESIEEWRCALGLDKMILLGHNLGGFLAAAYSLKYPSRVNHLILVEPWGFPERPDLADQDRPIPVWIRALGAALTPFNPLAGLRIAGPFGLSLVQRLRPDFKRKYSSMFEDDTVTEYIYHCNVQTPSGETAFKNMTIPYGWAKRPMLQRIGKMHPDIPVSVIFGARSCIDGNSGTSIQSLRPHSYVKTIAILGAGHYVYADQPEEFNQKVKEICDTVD
CF NFkB block: blocks PAF-induced NF-kB reporter in cystic fibrosis cells; KKLEB NF-kB-GFP reporter, GFP fluorescence overnight; inhibition, % at 5 µM; actives 0.86% (n = 360,000);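 active = at least 50% inhibition at 5 µM, scaled per plate between neutral and stimulator controls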;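 also: PAF is a Pseudomonas aeruginosa culture filtrate used as stimulus; plate controls were PAF-stimulated DMSO wells for no effect and unstimulated DMSO wells for full effect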
KKLEB cytotox: counter-screen for CF NF-kB inhibitors: cytotoxicity | KKLEB CF airway cells viability, ATPlite luminescence, overnight; hits give low values; cells stimulated with P. aeruginosa culture filtrate | activity change (cytotoxicity), % at 5 µM | actives 0.36% (n = 360,000) | AID 602141;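 active = corrected activity change at or below -50% at 5 µM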
MITF TRPM1 inh: MITF TRPM1 promoter inhibition in SK-MEL-5 cells; SK-MEL-5 TRPM1 promoter luciferase, 24 h; inhibition, % at 12.5 µM; actives 0.83% (n = 330,000); AID 488899;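 active = mean inhibition across replicates of 60% or more, whatever share of single replicates reaches that level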
HIF-2a inh: inhibitors of HIF-2a. 786-0 RCC cells HIF-2a reporter, luciferase luminescence, overnight. inhibition, % at 18.8 µM. actives 0.72% (n = 360,000);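 active = inhibition of the luminescence signal of 40% or more relative to plate controls, in a single-dose primary screen at 18.75 µM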
* = called active by the depositor; / = no result given.

SMILES	Peg3 prom inh	ABHD5-PLIN5 inh	CF NFkB block	KKLEB cytotox	MITF TRPM1 inh	HIF-2a inh
Cn1nc(-c2ccccn2)nc2c(=O)n(C)c(=O)nc1-2	104.6*	13.7	99.5*	-99.2*	103.8*	71.4*
COc1ccc(CNCC(O)COc2ccc(C(C)(C)c3ccccc3)cc2)cc1 (centres undefined)	74.5*	-8.5	21.5	-6.4	-11.8	10.2
Cc1ccc2nc(-c3ccc(N)cc3)sc2c1	-55.0	7.7	-53.1	-56.0*	14.0	-76.2
O=C(Nc1cccc(S(=O)(=O)NC2=NCCC2)c1)c1ccc(C(F)(F)F)cc1	-4.5	0.2	-20.6	1.5	13.4	-5.9
FC(F)(F)c1ccccc1-n1ccnc1	10.5	5.9	-1.9	-8.5	0.7	-6.3
Cc1ccc(NC(=O)CSc2nc3cc(C(=O)NCC4CCCO4)ccc3c(=O)n2CC2CCCO2)cc1 (centres undefined)	1.8	-4.3	-21.2	9.0	/	-1.0
O=S(=O)(Nc1cccc(-c2ccc3nncn3n2)c1)c1ccccc1F	-10.4	6.1	13.3	-3.3	-0.1	-9.8
COc1ccc(CC(N)c2csc(Nc3nncc4ccccc34)n2)cc1 (centres undefined)	121.1*	7.9	7.1	-17.1	/	-9.1
Nc1ccc2oc(-c3cccc4ccccc34)nc2c1	-25.8	1.6	-28.1	0.4	47.2	87.4*
CCOC(=O)C1CCN(C(=O)c2ccc3c(c2)NC(=O)/C(=C\c2cccc(C)c2)S3)CC1	-0.6	8.1	-1.4	16.0	-2.6	-26.0
Cc1ccc(C(=O)NCC(=O)OCC(=O)N(CC(C)C)c2c(N)n(Cc3ccccc3)c(=O)[nH]c2=O)cc1	-12.7	7.8	8.2	-0.9	-5.6	-30.8
COc1ccc(-c2nn(-c3ccccc3)cc2/C=C/C(=O)N2CCN(c3ccccn3)CC2)cc1	52.0*	1.2	38.4	-14.9	-0.4	-9.0
CN(C)c1ccc(NC2=C(Cl)C(=O)c3ccccc3C2=O)cc1	100.2*	1.7	80.3*	-81.6*	101.6*	96.5*
O=C(Oc1c(CN2CCOCC2)cc(Cl)c2cccnc12)c1ccccc1Br	33.5	2.4	-1.5	15.2	70.4*	24.2
CCC(=O)N1CCN(c2nc(CC)nc3sc4c(c23)CCCC4)CC1	2.8	-3.1	12.4	-13.9	3.0	14.5
Oc1ccc(Nc2nc3ccccc3nc2Nc2ccc(O)cc2)cc1	96.4*	57.2*	21.1	-5.9	65.8*	75.0*
Fc1ccc(C[n+]2csc3ccccc32)cc1	-3.9	53.8*	-8.1	16.5	8.8	-4.3
Cc1ccc(NC(=O)c2cc(C)n(-c3ccccc3)c2C)cc1	49.6	3.4	-6.4	-73.0*	50.2	53.7*
Cc1cc(C)c(C#N)c(SCc2nnc(-c3ccccc3[N+](=O)[O-])o2)n1	-269.4	-4.8	0.3	-1.4	-15.3	-214.5
O=C(c1ccccc1)c1coc2c1C(=O)c1ccccc1C2=O	-140.0	-5.0	52.5*	5.3	24.1	-113.7
Cc1ccc(C(=O)OCC(=O)c2cc(C)n(CC3CCCO3)c2C)cc1 (centres undefined)	-261.9	-0.7	-1.0	4.9	-60.9	-91.8
O=C(Cn1c(COc2ccccc2)nc2ccccc21)Nc1cc(Cl)ccc1Cl	54.1*	3.1	41.3	-46.2	0.1	8.4
CCc1cc2c(=O)[nH]c(N3CCCC3)nc2s1	-91.3	4.2	-32.2	3.5	-37.2	-88.8
OC(c1ccc(F)c(F)c1)c1nc(-c2ccoc2)cs1 (centres undefined)	-6.0	20.0	-42.0	21.8	/	-32.6
OC(c1cccc(CN2CCCCC2)c1)c1ncc(-c2ccccc2Cl)[nH]1 (centres undefined)	-19.9	3.5	-22.3	7.8	/	2.2
NC(COCc1ccccc1)c1csc(NC(=O)Nc2cccc(C(F)(F)F)c2)n1 (centres undefined)	100.4*	-1.1	85.5*	-82.7*	/	11.6
Oc1c(CN2CCOCC2)cc(COCc2ccccc2)c2cccnc12	49.5	12.0	-2.5	1.3	84.6*	17.3

From PubChem BioAssay
